Shown are actives, neighbours in structure and some others; about 3.2% of the full set was active somewhere.
CRFR2-BP ag: agonists of CRF-BP/CRF-R2 complex, primary screen, cell-based, HEK293, calcium dye fluorescence, uHTS. CRF-binding protein / CRF receptor 2 complex (human). calcium dye fluorescence (FLIPR); percent of saturating CRF peptide response. activation, % at 13.2 µM. 0.46% of 350,000 active. AID 588473, 2011;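 active = activation of at least 50%, plus an integration ratio under a set limit after plate pattern correction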;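 also: plate controls were neutral control wells without compound for no effect and CRF at EC100 for full effect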
PfGluPho inh: PfG6PD enzyme inhibitors, primary screen, biochemical, fluorescence intensity, uHTS | glucose-6-phosphate dehydrogenase-6-phosphogluconolactonase (Plasmodium falciparum 3D7) | PfGluPho enzyme, NADPH resazurin-diaphorase fluorescence | inhibition, % at 20 µM | 0.78% of 350,000 active | AID 504690, 2011;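 active = inhibition reaching at least a set limit at 20 µM in the primary screen, cut at about 59% in these data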;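 also: 0% = DMSO wells with substrate and 100% = DMSO wells lacking glucose-6-phosphate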
aDG glyco act: activators of alpha-DG glycosylation, primary screen, uHTS, Pro5-aDG cells, AlphaScreen. alpha-DG glycosylation AlphaScreen (IIH6); 0% Pro5, 100% B10-LARGE cell signal. activation, % at 10 µM. 0.22% of 360,000 active;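 active = activation of at least 8% versus controls, or a plate z-score of at least 8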;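 also: Pro5 are CHO cells carrying HIG-tagged alpha-DG that lacks glycosylation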
H9c2 protect: cardioprotection against H2O2-induced cell death, primary screen, uHTS, H9c2 cells, ATPLite luminescence. 0.63% of 360,000 active. H9c2 cardiomyocytes, H2O2 injury protection, 2 h. protection from H2O2 cell death, % at 20 µM;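 active = compounds giving at least 50% protection of heart cells from peroxide-induced death in the single-dose screen, raw or plate-pattern-corrected value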;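 also: 0% = DMSO wells with peroxide and 100% = DMSO wells without peroxide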
CRFR2-BP antag: antagonists of CRF-BP/CRF-R2 complex, primary screen, cell-based, HEK293, calcium dye fluorescence, uHTS. inhibition, % at 11.8 µM. 0.59% of 350,000 active. AID 588475, 2011. CRF-induced calcium fluorescence;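 active = inhibition of the ligand-induced calcium signal above about 50% at the single tested concentration, limit read from the data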
FAS TE block: FAS thioesterase domain inhibitors, primary screen, biochemical, fluorescence intensity, uHTS; recombinant FAS-TE, OMFH fluorogenic substrate, fluorescence endpoint; Fatty acid synthase (Homo sapiens), P49327; 0.67% of 360,000 active; AID 602261, 2012; inhibition, % at 15 µM;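 active = compounds whose normalised, plate-corrected inhibition of enzyme fluorescence in the single-dose primary screen is 50% or more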;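 also: 0% = DMSO with enzyme and 100% = substrate without enzyme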
An asterisk follows results filed as active.

SMILES	CRFR2-BP ag	PfGluPho inh	aDG glyco act	H9c2 protect	CRFR2-BP antag	FAS TE block
Cc1sc2nc(SCC(=O)N3CCOCC3)[nH]c(=O)c2c1C	1	9	0	61*	3	-7
O=[N+]([O-])c1ccccc1S(=O)(=O)N1CCN(Cc2ccc3c(c2)OCO3)CC1	-2	2	1	0	36	20
Cc1ccc(NC(=O)COC(=O)c2ccc(Cl)nc2)cc1S(=O)(=O)N1CCCCC1	-1	-3	0	-11	-4	8
COc1ccc(C(CC(=O)O)NS(=O)(=O)c2ccc3c(c2)N(C(C)=O)CC(C)O3)cc1 (stereo unspecified)	2	-18	0	5	-5	-5
Cc1ccccc1CN(C)CC(=O)NC(C)CCc1ccccc1 (stereo unspecified)	-1	-8	0	-5	-8	4
Cc1ccc(C(=O)c2cc([N+](=O)[O-])ccc2N2CCCCC2)c(C)c1	133*	35	0	-15	-130	40
Nc1cc(=O)[nH]c(SCCOc2ccccc2)n1	1	-11	0	8	-20	-3
C=CCOC(=O)C1=C(C)NC2(O)c3ccccc3C(=O)C12O (stereo unspecified)	2	-3	0	3	69*	-2
CCN(C(C)=O)c1cnc(C=NNC(N)=S)c2ccccc12	-2	34	1	20	13	-4
COc1ccc([N+](=O)[O-])cc1NC(=O)COC(=O)c1ccccc1C(=O)c1ccccc1	-2	-14	0	-2	5	28
C=C[C@@]1(C)CC(=O)[C@]2(O)[C@@]3(C)[C@@H](O)CCC(C)(C)[C@@H]3[C@H](OC(C)=O)[C@H](O)[C@@]2(C)O1	3	-2	0	9	-17	1
O=C(CCc1nc2ccccc2c(=O)[nH]1)NCc1ccco1	-1	-19	0	76*	-5	-9
c1ccc2cc(C3OCC4(CCCC4)CO3)ccc2c1	2	5	0	-6	-5	13
COc1ccc(NC(=O)CSc2nccn2Cc2ccc(F)cc2)cc1	-2	-4	0	-4	3	2
Cc1ccc(NC(=O)CC2Nc3ccccc3NC2=O)cc1Cl (stereo unspecified)	1	-7	0	-6	-3	10
O=C(c1ccco1)N1N=C(c2ccccc2)CC1c1ccc2nccnc2c1 (stereo unspecified)	0	12	0	14	-39	2
COc1cc(OC)c(OC)cc1/C=C1\CCC/C(=C\c2cc(OC)c(OC)cc2OC)C1=O	13	16	0	30	-10	6
CCOc1ccc(-n2c(C)cc(/C=C3/C(=N)N4C(=NC3=O)SN=C4S(C)(=O)=O)c2C)cc1	2	-10	0	-8	93*	14
Cc1ccc(C(C)(C)C)cc1S(=O)(=O)Nc1nc2ccccc2nc1Cl	12	-33	0	-7	64*	0
COc1ccc(C(=O)NC(Oc2ccccc2)C(Cl)(Cl)Cl)cc1 (stereo unspecified)	12	-1	0	-8	113*	-3
Cc1cc2cc(CCNC(=O)c3cccs3)c(=O)[nH]c2cc1C	-2	4	0	36	13	-1
Cn1c2c(c3cc([N+](=O)[O-])ccc31)CCCC2	-1	-5	0	-17	7	-2
CCC(C)C(NS(=O)(=O)c1ccc(C)cc1)C(=O)N1CCOCCOCCOCC1 (stereo unspecified)	-1	-12	0	-3	2	-2
O=C(Nc1ncc(Cc2ccc(Cl)cc2Cl)s1)c1ccc([N+](=O)[O-])cc1	74*	-4	0	-1	-172	-9
Cc1nn(C)cc1CN(C)C(=O)c1ccc(OC2CCN(Cc3ccccn3)CC2)cc1	2	-10	0	-6	57*	-5

Assay outcomes as filed in PubChem.
